SMILES strings stand for the structures. The panel holds about 83,000 compounds, 20% with a hit somewhere; the sample as a whole holds those more often.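 Activity criterion: percent growth below 10, measured after cells in 96-well plates were exposed to a single compound concentration for 48 hours.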 Activity calls are given as the source filed them.

The assay has as its system OVCAR-3 ovarian. As to the kind of experiment: NCI-60 one-dose screen, 48 h (100 = growth as untreated, 0 = no growth, -100 = all killed). The conditions noted are these: 10 µM unless noted. As for the experimental part:
Growth inhibition of the OVCAR-3 human tumor cell line is measured as a screen for anti-cancer activity. Cells are grown in 96 well plates and exposed to the test compound for 48 hours. Compounds are tested at a single concentration, which is 10^-5 M for most compounds. The reported endpoint is percent growth (GI% or GIPRCNT), where numbers from 0 - 100% represent growth inhibition, and numbers from -100% - 0 represent cell death. For example, a value of 40 represents 60% growth inhibition. A value of 0 means no net growth occurred over the course of the experiment. A value of -40 indicates 40% of cells at the beginning of the experiment died by the end of the experiment. A value of -100 means all cells are dead at the end of the experiment.
NCI-60 Human Tumor Cell Lines Screen was performed using the standard one-dose NCI protocol, which is described in more detail at https://dtp.cancer.gov/discovery_development/nci-60/default.htm.
Compounds with GIPRCNT values below 10 were considered active. Activity score was based on GIPRCNT using the following formula: […]
Score is 0 for GIPRCNT values of 100 or above, 50 for GIPRCNT values of 0, and 100 for GIPRCNT values of -100.
For `COc1cc(C(=O)/C=C/c2c(C(F)(F)F)nc3sccn23)cc(OC)c1OC`, the growth is -30.6% (active).
`COc1cc(-c2nc(N3CCN(C)CC3)c3ccccc3n2)cc(OC)c1OC`: the growth is 3.18% (active).
Then `CC(C)(C)OC(=O)Nc1ccc2c(c1)C(NC(=O)Nc1cccc(C#N)c1)CC(C)(C)O2` (stereo not given), with 48% (inactive); and `CC1=C(SCCC(=O)OC(C[Se]C2=C(C)C(=O)c3ccccc3C2=O)C(=O)NCCCCCC(=O)OCc2ccccc2)C(=O)c2ccccc2C1=O` (stereo not given), with 21% (inactive).
Then `O=c1c2cc(F)ccc2sc2c(NCCN3CCCCC3)nc3ccccc3c12`, with 31.5% (inactive); and `CC1CC(C(C)(C)C)C(=O)C(C(C)(C)C)C1` (stereo not given), with 118% (inactive); and `Cc1ccc(-n2c(-c3ccccc3)c(-c3ccccc3)c3c(SCC(=O)n4[nH]c(N)cc4=O)ncnc32)cc1`, with 91.9% (inactive).
Under `COc1ccc(-c2nc3sccn3c2-c2cc(-c3cc(OC)c(OC)c(OC)c3)on2)cc1` stands 76% (inactive); under `N=c1sc(Cc2ccc(Cl)cc2)cn1CC(=O)c1ccc(F)cc1`, 92.6% (inactive).
Regarding `COc1ccc(C2CC(c3cccc(OC)c3)=NN2C(=O)c2cc(OC)c(OC)c(OC)c2)cc1` (stereo not given), the growth is -55.7% (active).
Under `Cc1c2c(c(C)c3c1oc1cc(O)ccc13)C(=O)N(CCN1CCCCC1)C2=O` stands 99.1% (inactive).
Under `O=S(=O)(Nc1cccc(Cl)c1)c1ccc(-c2cnc(C3CC3)o2)cc1` stands -9.95% (active); under `CN1CCN(CC(=O)Nc2nc(-c3cccc(NS(=O)(=O)c4cccc5c(N(C)C)cccc45)c3)cs2)CC1`, 74.4% (inactive); under `CCn1c(C)nc2cc(C(N)=O)ccc21`, 105% (inactive).
In the case of `Cc1ccc(S(=O)(=O)N/N=C\c2cc(Cl)ccc2O)cc1`, the growth was 115% (inactive).
Regarding `CC1=CN2C(=O)C3C4=C(CCCC4)SC3N=C2CN1c1c(C)cccc1C` (stereo not given), the growth is 93.9% (inactive).
Then `N#Cc1c(-c2ccccc2)cc(-c2ccc(Nc3nc(Nc4ccc(F)cc4)nc(Nc4ccc(F)cc4)n3)cc2)nc1N`, with 89.5% (inactive).
On to `COc1cccc(-c2nn(-c3ccccc3)cc2-c2ccnc(NCCNC(=O)Nc3cccc(C(F)(F)F)c3)c2)c1`, for which the growth was 39.2% (inactive).
Under `Cc1cccc(Cc2cnc(NC(=O)/C=C/c3ccco3)s2)c1` stands -2.76% (active).
`O=C(Nc1cccc(Cl)c1)c1cc(N=Nc2ccc([N+](=O)[O-])cc2Cl)ccc1O`: the growth was 85% (inactive).
Under `Cc1ccc(-c2cc(-c3ccccc3C)[nH]c(=O)c2C#N)s1` stands 94.5% (inactive); under `Cc1ccc(S(=O)(=O)Oc2cc(OS(=O)(=O)c3ccc(C)cc3)cc(OS(=O)(=O)c3ccc(C)cc3)c2)cc1`, 96.3% (inactive); under `Clc1ccc(-c2c3ccc(=[N+]4CCCCC4)cc-3oc3cc(N4CCCCC4)ccc23)cc1`, -98.3% (active).
Under `COc1cc(/C=N/Nc2ncc(-c3cc4cc5c(cc4o3)OCO5)s2)cc(OC)c1OC` stands 67.2% (inactive); under `c1ccc(Nc2nc(-c3ccccn3)cs2)nc1`, 39.7% (inactive).
Under `CCOC(CN=Cc1cc(C)c2[nH]c3ccccc3c2c1C)OCC` stands 104% (inactive).
In the case of `CCN(CC)CCn1nc2c3c(cccc3c1=O)-c1ccccc1-2`, the growth was 52.5% (inactive).
Under `Cc1cc(Cl)ccc1Nc1nc(C(F)(F)F)ccc1C(=O)N/N=C/c1ccc(N(C)C)cc1` stands 22.5% (inactive); under `N#C/C(=C\c1ccc(Br)cc1)n1nnc2cc(F)c(F)cc21`, 2.19% (active).
Under `CC1=C([Se]CC(OC(=O)[C@@H](CO)NC(=O)OC(C)(C)C)C(=O)NC(C)(C)C)C(=O)c2ccccc2C1=O` (stereo not given in full) stands -100% (active); under `O=C(NC(Cc1nnc2n(Cc3ccccc3)c(=O)c3c4c(sc3n12)CCCC4)c1ccc(Cl)cc1)c1ccccc1` (stereo not given), 90.4% (inactive); under `COc1ccc2[nH]c(O)c(/C=c3/cc4c(c(-c5ccc(F)c(OC)c5)n3)=Nc3ccccc3-4)c2c1`, -34.4% (active).
Under `COc1ccc(NC(=O)CSc2nnc(-c3cc(-c4ccc(S(N)(=O)=O)cc4)nc4ccccc34)n2-c2ccccc2)cc1` stands 95.1% (inactive); under `Cc1cc(C)c2c(-c3nnc(N)s3)cc(=O)oc2c1`, 105% (inactive).
`O=C1NC(=Nc2ccc(Cl)cc2)S/C1=C\c1cn(-c2ccccc2)nc1-c1ccccc1`: the growth is 89.2% (inactive).
Under `C=C1C(=O)O[C@H]2[C@H]1CC/C(COC(=O)C(=O)c1cn(C)c3ccc(OC)cc13)=C\CC[C@@]1(C)O[C@@H]21` stands -72.1% (active).
Then `COc1ccc(-c2csc(C3=C(O)CN(C(C)C)C3=N)n2)cc1OC`, with 117% (inactive); and `CS(=O)(=O)c1ccc(Nc2nc(N[C@H]3CCCC[C@H]3N)nc3cc[nH]c(=O)c23)cc1`, with -45.2% (active).
Then `COc1ccc(Nc2nnc(SCc3ccccc3F)s2)cc1`, with 111% (inactive).
For the compound `FC(F)(F)c1cc(Nc2ccc3cc(OCCCN4CCOCC4)ccc3n2)ccc1Cl`, the growth was 48.1% (inactive).

Values taken from PubChem BioAssay (NCI).
